Compound activity deposited in PubChem BioAssay by National Center for Advancing Translational Sciences (NCATS).
Pf growth 96h – P. falciparum growth inhibition at 96 hour, primary screen for plastid delayed-death inhibitors. Potency, µM (titrated, usually from 28.7 µM), hits mostly inhibitors. 320,000 compounds, 6.9% hits. AID 504834. P. falciparum luciferase reporter growth, 96 h
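96 h incubation, 37 C, 5% CO2, of luciferase-reporter P. falciparum-infected RBCs (2% hematocrit, 0.05% parasitemia final) with test compounds; endpoint luminescence.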
Shiga toxin inh – Shiga toxin inhibition; Vero cells, Shiga toxin protein synthesis inhibition reporter; inhibition, % at 38.7 µM; 290,000 compounds, 9.2% hits; in the data active = inhibition mostly above about 28%, no sharp cut-off; inactive = mostly below about 43%
Cycloheximide cs – counter-screen for Shiga toxin inhibitors: cycloheximide protein synthesis inhibition; cell reporter, cycloheximide protein synthesis inhibition counterscreen; max response, %; 300,000 compounds, 12% hits; AID 2314; in the data active = max response mostly above about 13%, no sharp cut-off; inactive = mostly below about 14%; also: read at 38.3 µM for the half of the compounds with a filed dose
Pf growth 48h – inhibits P. falciparum growth in the first generation, 48 h; P. falciparum luciferase growth in erythrocytes, 48 h; Potency, µM (titrated, usually from 28.7 µM), usual class: inhibitors; 310,000 compounds, 5.9% hits; AID 504832
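Luciferase-expressing parasites in RBCs, 2% Hct / 0.1% parasitemia final; RPMI 1640 + 0.5% Albumax; 37 C, 5% CO2, one generation; luminescence read-out, lower signal = inhibition.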
LmPK inhibitor – LmPK (Leishmania mexicana) enzyme inhibition | 290,000 compounds, 0.37% hits | Q27686 | purified LmPK, Kinase-Glo ATP luminescence, 1 h | Potency, µM (doses to about 57.5 µM), most hits filed as inhibitors
Target sequence (Q27686 whole entry, looked up): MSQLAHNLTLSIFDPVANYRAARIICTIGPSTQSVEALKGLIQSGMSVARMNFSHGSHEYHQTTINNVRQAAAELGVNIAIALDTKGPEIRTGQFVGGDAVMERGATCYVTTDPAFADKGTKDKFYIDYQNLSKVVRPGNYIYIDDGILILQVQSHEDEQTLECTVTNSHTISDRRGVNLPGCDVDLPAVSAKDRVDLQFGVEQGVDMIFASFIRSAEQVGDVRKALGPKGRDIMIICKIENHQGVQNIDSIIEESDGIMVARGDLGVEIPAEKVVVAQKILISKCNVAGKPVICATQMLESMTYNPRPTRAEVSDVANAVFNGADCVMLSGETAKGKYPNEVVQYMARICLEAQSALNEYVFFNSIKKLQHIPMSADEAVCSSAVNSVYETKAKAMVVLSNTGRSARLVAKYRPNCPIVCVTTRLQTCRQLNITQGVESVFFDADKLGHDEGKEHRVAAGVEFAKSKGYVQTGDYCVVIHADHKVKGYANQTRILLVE
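ATP generated from ADP (0.1 mM) and PEP (0.5 mM) by 0.1 nM LmPK over 1 h at room temperature (pH 7.2 imidazole buffer) was detected by coupled luciferase luminescence. Values were normalized to uninhibited and no-enzyme wells.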
Numbers stand for hits; n = inactive; u = inconclusive; x = no result shown; [ ] = another dose, or the depositor's remark. Rows were chosen to be rich in hits. Some 22% of all compounds tested hit in one or more screens of this group. Unless noted, calls follow the shape of the dose curve; as a rule, active = well fitted inhibition curve with a large enough effect; inconclusive = small, poorly fitted or top-dose-only effect, or another doubt; inactive = no such curve, though single readings can be large or run the other way.

SMILES	Pf growth 96h	Shiga toxin inh	Cycloheximide cs	Pf growth 48h	LmPK inhibitor
Cc1nn(C)cc1CNCc1c(C(=O)N2CCCCC2)nc2c(C)cccn12	n	n	n	n	n
O=C(Nc1cccnc1)Nc1ccc(Br)cc1Cl	x	56	29	u	n
COc1ccccc1NC(=O)c1ccccc1Nc1ccccc1	u	n	n	5.2µM	n
O=C(CCSCc1cccc(F)c1)NCc1ccc(F)cc1	u	n	n	n	n
O=C(Nc1ccccc1F)NC1CCCCCCC1	n	98.1	57.3	n	n
O=C(O)c1cccc(/C=C2/C[C@@H]3[C@@H](/C=C/[C@@H](O)C4CCCCC4)[C@H](O)C[C@@H]3O2)c1	x	n	n	x	x
C=CCn1c(SCC(=O)NC2CCCc3ccccc32)nnc1-c1ccncc1 (centres undefined)	n	n	n	u	n
O=C(CSc1nnc(-c2ccco2)n1Cc1ccccc1)c1ccccc1	u	72	38	n	n
CC1(C)CC(=O)N(CC(=O)NCc2ccccc2)c2ccccc2S1(=O)=O	n	n	n	n	n
O=C(Cn1nnc(-c2ccccc2F)n1)Nc1ccc2c(c1)OCCO2	n	79.1	32.2	n	n
CCOC(=O)c1ccc(Cn2cnc3ccccc3c2=O)cc1	13µM	n	n	n	n
O=C(NCCCN1CCCC1)Nc1ccc(F)cc1	n	n	n	n	n
O=C(c1cc(-c2ccccc2)nc2ccccc12)N1CCN(c2ccccn2)CC1	n	n	n	n	n
COc1cc(CNCCc2ccccc2)cc(Cl)c1OCc1ccccc1	n	n	n	8.3µM	n
Cc1ccc(S(=O)(=O)Nc2ccc3c(c2)nc(CCN2CCN(c4ccccn4)CC2)n3C)cc1	u	n	n	u	n
CCOC(=O)c1c(CSC(=N)N)n(-c2ccc(C)cc2)c2cc(Br)c(OC(C)=O)cc12	3.3µM	n	n	7.4µM	n
CC(=O)Cn1cnc2c(cnn2-c2ccc(C)c(C)c2)c1=O	n	91	54	n[0.00184 µM]	n
CCOC(=O)c1c(-c2ccccc2)oc2ccc(OC(C)=O)cc12	n	n	n	n	n
C/C(CC(=O)Nc1ccc([N+](=O)[O-])cc1)=N\NC(=O)c1ccccc1[N+](=O)[O-]	n	n	n	n	n
CCOC(=O)c1ccc2nc3c(cc2c1)CCS3	n	71	48	n	n
O=C(Nc1nc2ccccc2[nH]1)c1ccccc1O	n	97	37	n[0.00184 µM]	n
Cc1ccc(CSc2ccc(-c3ccc4c(c3)OCO4)nn2)cc1	n	n	n	n	n
CCOCCc1nnc(NC(=O)C(CC)c2ccccc2)s1 (centres undefined)	n	n	n	x	n
COc1ccc(NC(=O)CN2CCCCCC2)cc1OC	n	n	n	n	n
Cc1cc2[nH]c(=O)c(=O)[nH]c2cc1S(=O)(=O)Nc1cccc(F)c1	n	n	n	n	n
SMILES	Pf growth 96h	Shiga toxin inh	Cycloheximide cs	Pf growth 48h	LmPK inhibitor
C=CCNC(=S)NC(=O)c1ccc(C)c(Br)c1	n	100	38	n[5.75 µM]	n
CCN(CC)c1ccc(NC(=O)Nc2cccc(C(C)=O)c2)cc1	u	46.2	n	n	n
Cn1c(=O)c(C(=O)COC(=O)c2cc(-c3ccco3)nc3ccccc23)c(N)n(CC2CC2)c1=O	8.3µM	n	22	u	n
CCN(CC)C1CCN(C(=O)c2cc(COc3ccc(-n4cncn4)cc3)on2)C1 (centres undefined)	n	n	n	u	n
Cc1c(Cl)c([N+](=O)[O-])nn1Cc1ccc(C(=O)NN)o1	n	n	n	n	n
Cc1ccc(OCC(O)Cn2c(=N)n(Cc3ccccc3)c3ccccc32)cc1 (centres undefined)	3.7µM	n	n	x	n
CC(=O)Nc1ccc(C(=O)N(C)C(C(=O)Nc2ccc(C)cc2)c2ccccn2)cc1 (centres undefined)	n	n	n	n	n
C=CCn1c(SCC(=O)OCC)nc2cc(C(=O)NCc3ccco3)ccc2c1=O	7.4µM	n	n	x	n
CCOc1ccc(-n2c(SCC(=O)Nc3ccc(CC)cc3)nc3n[nH]c(C)c3c2=N)cc1	u	n	n	n	n
COc1ccc(S(=O)(=O)O/N=C2\CCCc3ccccc32)cc1	n	n	n	x	n
COc1ccc(S(=O)(=O)N/N=C\c2ccc3c(c2)OCO3)c(OC)c1	u	n	n	u	n
COc1ccc(OC(=O)NCCc2ccccc2)cc1	n	61.7	33.2	n	n
CC(=O)Nc1ccn(C2CC3OCC(NC(=O)C(Cc4ccccc4)NC(=O)OC(C)(C)C)C3O2)c(=O)n1 (centres undefined)	x	n	n	x	x
CCOc1ccc(N2CC(C(=O)NNC(=O)c3ccc(Br)cc3)CC2=O)cc1 (centres undefined)	n	x	x	n	x
CC(=O)N1c2ccc(S(=O)(=O)N3CCCC3)cc2CC1C(=O)NCc1ccc(N(C)C)cc1 (centres undefined)	6.57µM	n	n	n	n
Cc1ccc(NC(=O)C2CCCCC2C(=O)O)cc1Cl (centres undefined)	u	n	n	n	n
Cc1cccc(-c2noc(CCCC(=O)N3CCOCC3)n2)c1	x	n	11.4	n	n
COc1cc(NC(=S)NCCC(c2ccccc2)c2ccccc2)cc(OC)c1	u	n	n	13.1µM	n
COc1ccc(S(=O)(=O)N2CCC(C)CC2)cc1OC	n	x	n	n	n
COc1cccc(-c2ncc3ccccc3c2COC(=O)c2ccco2)c1	n	x	x	n	x
O=C1c2cccc3c([N+](=O)[O-])ccc(c23)C(=O)N1CCc1ccccn1	n	n	n	n	n
CC(=O)Oc1ccccc1C(=O)NC(C)CCc1ccccc1 (centres undefined)	u	n	n	14.7µM	n
O=C(CCNC(=O)c1ccc(Br)cc1)NCC1COc2ccccc2O1 (centres undefined)	n	71.0	23.2	u	n
Cc1ccc(S(=O)(=O)n2ccc3c2CCCC3=O)cc1	n	n	n	n	n
Cc1ccc(-c2cc3nc(-c4ccc(Br)cc4)cc(N)n3n2)cc1	n	n	n	n	n
SMILES	Pf growth 96h	Shiga toxin inh	Cycloheximide cs	Pf growth 48h	LmPK inhibitor
Cn1c(=O)cc(SCC(=O)N2CCCC2)c2ccccc21	n	n	n	n	n
Cc1cc(C(=O)Nc2cccc(C(=O)O)c2)oc1C	n	81	38	n	u
O=C(Nc1cccc(Cl)c1Cl)C1CCCO1 (centres undefined)	u	n	n	n	n
N/C(=N\N=C\c1cccc(O)c1)c1nonc1N	n	59	31	n	11µM
CC(C)CCNC(=O)CCc1nnc(COc2ccccc2)o1	u	n	n	n	n
O=C(N/N=C\c1cccc(Cl)c1)c1ccc(Cn2cc(Br)c([N+](=O)[O-])n2)o1	u	24	n	u	n
